# Screening data deposited in PubChem by National Center for Advancing Translational Sciences (NCATS).
# Sfp PPTase inh – blocks B. subtilis Sfp PPTase activity; Q9F4F7; Biochemical Sfp PPTase activity, qHTS; Potency, µM, actives largely listed as inhibitors; actives 3.5% (n = 310,000); AID 1490;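 further: the enzyme is Sfp with the accession as filed and its product quenches rhodamine fluorescence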
#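 Step 1, compound plus 15 nM Sfp-PPTase, 15 min, room temperature. Step 2, add rhodamine-CoA (5 uM) and BHQ-2-YbbR (12.5 uM). Step 3, read 525/598 nm fluorescence at 0 and 30 min.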
# PLK1 PBD block – PLK1 (human) polo-box domain binding inhibition. P53350. Plk1 PBD binding of FITC phosphopeptide, fluorescence polarization. Potency, µM, most hits filed as inhibitors. actives 2.8% (n = 360,000); further: series mostly up to about 57 µM; nearly all actives have a fitted effect of over 65% in size
# Target sequence (P53350 whole entry, looked up, the tested form may be a part): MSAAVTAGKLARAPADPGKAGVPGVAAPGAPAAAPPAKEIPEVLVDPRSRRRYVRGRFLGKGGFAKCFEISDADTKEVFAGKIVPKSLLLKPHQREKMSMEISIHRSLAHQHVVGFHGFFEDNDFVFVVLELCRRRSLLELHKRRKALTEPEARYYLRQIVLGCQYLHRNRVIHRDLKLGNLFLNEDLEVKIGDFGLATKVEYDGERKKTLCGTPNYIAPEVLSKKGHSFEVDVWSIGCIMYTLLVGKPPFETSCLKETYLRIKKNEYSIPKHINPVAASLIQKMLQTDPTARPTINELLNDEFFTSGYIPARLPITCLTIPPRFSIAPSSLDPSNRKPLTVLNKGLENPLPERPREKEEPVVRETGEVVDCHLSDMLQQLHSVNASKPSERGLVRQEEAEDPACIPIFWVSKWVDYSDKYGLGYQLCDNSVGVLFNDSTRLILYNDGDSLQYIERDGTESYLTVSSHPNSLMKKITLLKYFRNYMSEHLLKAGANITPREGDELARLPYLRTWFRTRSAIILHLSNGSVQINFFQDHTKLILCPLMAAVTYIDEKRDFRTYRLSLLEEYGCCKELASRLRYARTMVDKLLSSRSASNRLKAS
# MmCpn inh – inhibitors of Methanococcus maripaludis chaperonin TRiC (MmCpn). purified Mm-Cpn ATPase, ADP Transcreener TR-FRET. Potency, µM (top dose mostly 76.9 µM), most hits filed as inhibitors. actives 0.031% (n = 330,000). AID 504842; further: nearly all actives have a fitted effect of over 80% in size
#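 Reaction buffer contained 30 mM Tris pH 7.4, 100 mM KCl, 5 mM MgCl2 and 1 mM DTT. Mm-CPN (25 nM final) hydrolysed 10 uM ATP over 30 min at 37°C; ADP was read by HTRF.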
# CCT modulator – cytosolic chaperonin activity modulation | purified chaperonin ATPase assay, HTRF ADP detection, 30 min | activity change, % (test concentration not listed), hits read low | actives 0.3% (n = 360,000) | AID 651819; in the data active means activity change below about -30%
#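 Enzyme 40 or 20 nM (batch-dependent) in Tris pH 7.4/KCl/MgCl2/DTT; cpd 76 uM single point; ATP 10 uM; 30 min 37 °C; Transcreener ADP HTRF detection, 30 min RT; ratio 665/615.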
# G9a block – blocks human histone lysine methyltransferase G9a; AID 504332; actives 8.8% (n = 350,000); Potency, µM (highest dose often 102 µM), most hits filed as inhibitors; Q96KQ7; G9a H3K9 monomethylation, AlphaScreen, 2 h; further: nearly all actives have a fitted effect of over 75% in size
#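 Signal arises when biotinylated H3K9 peptide, once monomethylated, bridges streptavidin donor and antibody-captured acceptor beads. Enzyme at 20 nM was preincubated 15 min with test compounds; peptide 500 nM and SAM 20 uM then reacted for 2 h.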
# VDR inh – inhibitors of human vitamin D receptor; Potency, µM, hits mostly inhibitors; AID 504847; VDR-SRC2-3 peptide fluorescence polarization, 2 h; P11473; actives 0.93% (n = 400,000)
#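 Fluorescence polarization assay of small-molecule disruption of VDR binding to coregulator peptide SRC2-3. Compounds and controls pin-transferred, then read after 2 h incubation at ambient room temperature.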
# Numbers stand for hits; - = inactive; ? = inconclusive; . = not tested or not shown; ! = not active in a repeat; [ ] = another dose, or the depositor's remark. Most compounds without a hit are left out; they make up all but 10% or so of the library. Unless noted, the call rests on the fitted dose curve; in most records, active means well fitted curve in the direction sought with a large enough effect; inconclusive means small, poorly fitted or top-dose-only effect, or another doubt; inactive means no such curve, though single readings can be large; an effect the other way counts as inactive or inconclusive.
SMILES,Sfp PPTase inh,PLK1 PBD block,MmCpn inh,CCT modulator,G9a block,VDR inh
Cc1cc2oc(C(=O)Nc3sc4c(c3C(=O)NCC3CCCO3)CCC4)cc(=O)c2cc1C (configuration not stated),.,.,.,.,-,-
CC1CCCN(C(=O)COC(=O)c2cc([N+](=O)[O-])ccc2N2CCOCC2)C1 (configuration not stated),.,-,-,-,?,-
Cc1ccc2c(=O)c(C(=O)c3ccc(Cl)cc3)cn(CC(=O)Nc3ccc4c(c3)OCCO4)c2n1,.,.,.,.,-,-
O=S(=O)(c1ccc2c(c1)OCCO2)N1CCC(n2nnc3cc(F)ccc32)CC1,-,21µM,-,-,?,-
CCN(CC)CCn1c(NCc2cc(OC)ccc2OC)nc2ccccc21,-,26.7µM,-,-,?,?
CCOc1cc(N2CCOCC2)c(OCC)cc1NC(=O)CCS(=O)(=O)c1ccc(Cl)cc1,-,?,-,-,22.4µM,-
COc1ccc2[nH]cc(CCNc3ccnc(-c4ccc(C(=O)N(C)C)cc4)n3)c2c1,-,.,.,.,-[0.501 µM],-
COc1ccc(O[C@H]2C=C[C@@H](c3ccccc3)O[C@@H]2COC(=O)CC/C(C)=N/O[C@@H](C)c2cn([C@H](CO)Cc3ccccc3)nn2)cc1,-,.,-,.,79µM,.
O=C(NCc1ccco1)N1c2ccccc2Sc2ccccc21,?,-,-,-,-[12.7 µM],-
Cn1c(=O)[nH]c(=O)c2c1nc(Br)n2Cc1ccc(Cl)cc1,.,-,.,-,.,.
COC(=O)c1c(NC(=O)C2CC2)sc(C(=O)Nc2ccccc2)c1C,-,27µM,-,-,-,-
c1ccc(-c2nnc(SCc3nc4ccccc4[nH]3)n2Cc2ccco2)nc1,-,-,-,-,50.1µM,-
CN(CC(=O)Nc1cccc(F)c1)C(=O)CSc1ccccc1F,-,23.8µM,-,-,?,-
CC(C)CCn1nnnc1C(c1ccc(N(C)C)cc1)N1CCN(C(=O)c2ccco2)CC1 (configuration not stated),-,-,-,-,50µM,-
COc1ccc(S(=O)(=O)c2cn(C)c3cc(N4CCOCC4)c(F)cc3c2=O)cc1,.,.,.,.,-,-
Cn1c(=S)ccc2ccccc21,45µM,27µM,-,-,10µM,-
CCOc1cc(C=O)cc(N=Nc2cccc([N+](=O)[O-])c2)c1O,-,-,-,-,44.7µM,-
CCN1C(=O)CC(Sc2ccccc2C(=O)O)C1=O (configuration not stated),-,-,-,-,?,-
CCN(CC)c1ccc(/C=N/OCC(=O)N2CCCc3ccccc32)cc1,-,-,-,-,40µM,-
CCc1ccc(NC(=O)CNC(=O)[C@@H]2Cc3ccccc3CN2)cc1,-,?,-,-,79.4µM,-
N#C/C(=C(/O)CN1CCCC1)c1nc(-c2ccccc2)cs1,31.6µM,-,-,-,.,-
COc1cc(/C=N/Nc2ccc(Cl)c(C(=O)O)c2)ccc1OCC(=O)N1C(C)CCCC1C (configuration not stated),-,?,-,-,50µM,-
Cc1ccc(S(=O)(=O)N(C)/N=C/c2ccc(C(=O)O)cc2)cc1,-,-,-,-,45µM,-
Cc1cccc(NC(=O)c2ccc3c(O)c(S(=O)(=O)c4ccccc4)c(=O)[nH]c3c2)c1C,.,.,.,.,?,-
COc1ccc(NC(=O)CCc2c(C)nn(-c3ccc(N4CCCC4)nn3)c2C)cc1Cl,.,.,.,.,-,-
SMILES,Sfp PPTase inh,PLK1 PBD block,MmCpn inh,CCT modulator,G9a block,VDR inh
O=C(O/N=C\c1ccc(N2CCCCC2)c([N+](=O)[O-])c1)c1c(F)cccc1F,-,-,-,-,14µM,-
COc1ccc(OC)c([N+](=O)[O-])c1C(N)=O,-,?,-,-,31.6µM,-
CN(C)CCCN(C(=O)CCc1ccccc1)c1nc2ccc(F)cc2s1,-,-,-,-,?,-
O=C(NCCc1ccc(Cl)cc1)C1CCCN1C(=O)Nc1ccc(F)cc1 (configuration not stated),-,-,-,-,.,-
CCN(C(=O)Cn1c(=O)oc2cc(S(=O)(=O)N3CCCCC3)ccc21)c1ccccc1,.,.,.,.,-,-
Cc1cc(Br)ccc1NC(=O)CN(C)C(=O)c1cc([N+](=O)[O-])ccc1N1CCOCC1,.,-,-,-,3.5µM,-
Cc1ccc(Cn2c(SCc3ccc(C(=O)N4CCCCC4)cc3)nc3ccncc32)cc1,.,.,.,.,-,-
